A selection: hits, their analogues and other compounds. The true share with any hit is near 1.5%.
PolyA inhibitor – polyadenylation inhibitors in yeast reporter cells, primary screen, luminescence, S. cerevisiae; S. cerevisiae SKY197-pL101 polyadenylation reporter, beta-gal luminescence; efflux-impaired pdr1/pdr3 knockout yeast; score 100 = 6 SD above DMSO; actives 0.02% (n = 300,000); activity score, % at 12 µM; AID 1875, 2009;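 active = lowest replicate activity score at least 50, where 100 means six control SD above control mean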;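 note: yeast exposed to compound for 9 h at 30 °C; higher score means more reporter readthrough which indicates perturbed polyadenylation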
Efflux pump inh – inhibitors of Candida efflux pumps in yeast, primary screen, S. cerevisiae, Nile Red, multiplex; inhibition, % at 10 µM; actives 0.44% (n = 330,000); AID 485275, 2010; S. cerevisiae Candida pump triplex;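 active = plate passing quality check with inhibition over a set limit, or well fluorescence over plate mean plus 4 SD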;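 note: Nile Red retained in pooled yeast measured as flow cytometry median fluorescence; 0% = buffer negative control and 100% = Enniatin B positive control; higher means more Nile Red kept so more efflux inhibition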
NALP3 yeast inh – NALP3 inflammasome inhibitors in reconstituted yeast, primary screen, luminescence, uHTS; Yeast reconstituted NLRP3/ASC/caspase-1, beta-gal luminescence, 24 h; inhibition, % at 10 µM; actives 0.39% (n = 330,000);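 active = inhibition of 50% or more; inactive = inhibition below 50%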;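 note: plate controls were induced DMSO wells for no effect and uninduced yeast grown without galactose for full effect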
GASC-1 inh – inhibitors of GASC-1 histone demethylase, primary screen, biochemical, fluorescence, DELFIA europium; Lysine-specific demethylase 4C (Homo sapiens), Q9H3R0; GST-JMJD2C(1-420) H3K9me3 demethylation; inhibition, % at 2.35 µM; actives 0.069% (n = 330,000); AID 2099, 2009;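 active = more than half of a compound's replicate wells show inhibition beyond 50%, single wells judged on their own value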;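 note: signal counts dimethyl H3K9 product captured on neutravidin plate; 0% = median of DMSO wells and 100% = 0.3 times that DMSO median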
Target sequence (Q9H3R0 1-420 limits assumed): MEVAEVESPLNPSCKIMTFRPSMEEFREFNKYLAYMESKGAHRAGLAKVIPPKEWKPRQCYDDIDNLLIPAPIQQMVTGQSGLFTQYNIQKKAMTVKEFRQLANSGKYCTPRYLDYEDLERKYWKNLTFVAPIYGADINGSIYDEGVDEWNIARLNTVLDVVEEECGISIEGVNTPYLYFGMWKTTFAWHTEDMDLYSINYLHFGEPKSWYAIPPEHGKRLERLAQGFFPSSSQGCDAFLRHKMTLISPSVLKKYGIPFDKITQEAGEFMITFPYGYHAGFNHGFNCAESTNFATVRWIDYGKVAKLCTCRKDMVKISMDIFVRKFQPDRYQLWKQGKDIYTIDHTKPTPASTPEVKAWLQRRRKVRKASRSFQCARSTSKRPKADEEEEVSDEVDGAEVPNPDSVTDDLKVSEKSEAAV
NALP1 yeast inh – NALP1 inflammasome inhibitors in reconstituted yeast, colorimetric, S. cerevisiae, triplicate retest; S. cerevisiae NALP1/ASC/caspase-1 growth, X-gal OD620, 72 h; AID 2071, 2009; actives 0.61% (n = 280,000); inhibition, % at 10 µM; in the data active = inhibition mostly above about 24%, no sharp cut-off; inactive = mostly below about 32%
HDAC3 inhib – HDAC3 deacetylase inhibitors, primary screen, biochemical, fluorescence, cell-free homogeneous | Histone deacetylase 3 (Homo sapiens), O15379 | recombinant HDAC3, fluorogenic peptide/trypsin coupled | inhibition, % at 8.3 µM | actives 0.15% (n = 320,000) | AID 2718, 2010; in the data active = inhibition above about 26%, passing the limit was not always enough
Yeast cmpd fluor – counter-screen for efflux pump inhibitors: compound fluorescence; fluorescence ratio to DMSO, % at 10 µM; actives 4% (n = 1,700); shares compounds with Efflux pump inh; S. cerevisiae AD/pABC3, flow cytometry;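 active = fluorescence ratio to DMSO above its plate's cutoff, the plate mean ratio plus 5 SD, cut at about 210% in these data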;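 note: unstained yeast with no Nile Red so the signal is compound autofluorescence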
Mdr1 pump inh – inhibitors of Candida albicans Mdr1 efflux, confirmation, flow cytometry, singleplex, Cherry Pick1 set; S. cerevisiae AD/CaMDR1, Nile Red efflux; AID 588518, 2011; shares compounds with Efflux pump inh; inhibition, % at 10 µM; actives 1% (n = 1,700); in the data active = inhibition above about 26%;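 note: 0% = DMSO vehicle and 100% = reference inhibitor; higher means more Nile Red retained so more efflux inhibition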
CaCdr2 efflux inh – inhibitors of Candida albicans Cdr2 efflux pump, confirmation, S. cerevisiae AD/CaCDR2, flow cytometry, cherry pick 1, singleplex. shares compounds with Efflux pump inh. Nile Red retention. Nile Red retention ratio vs DMSO, % at 10 µM. actives 4% (n = 1,700). AID 588520, 2011; in the data active = Nile Red retention ratio vs DMSO above about 190%;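 note: higher ratio means more blocking of Cdr2 efflux of the dye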
CaCdr1 efflux inh – inhibitors of Candida albicans Cdr1 efflux pump, confirmation, S. cerevisiae AD/CaCDR1, flow cytometry, cherry pick 1, singleplex; shares compounds with Efflux pump inh; Nile Red efflux; AID 588522, 2011; actives 1% (n = 1,700); inhibition, % at 10 µM;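 active = inhibition above the screen-wide mean plus twice its standard deviation, cut at about 32% in these data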
Starred values were filed as active, the others as inactive; ? = inconclusive; . = not tested or not shown.

SMILES	PolyA inhibitor	Efflux pump inh	NALP3 yeast inh	GASC-1 inh	NALP1 yeast inh	HDAC3 inhib	Yeast cmpd fluor	Mdr1 pump inh	CaCdr2 efflux inh	CaCdr1 efflux inh
CCOc1ccc(Nc2nc3cc(S(=O)(=O)CC)ccc3o2)cc1	21	0	-89	-2	9	3	.	.	.	.
COc1ccc(OCc2cc(C(=O)NC(C)Cc3ccccn3)no2)c(Cl)c1 (centres undefined)	-9	1.6*	19	10	11	6	108	0	96	0
O=C(O)Cc1ccc(NC(=O)c2ccc(NC(=O)c3ccco3)cc2)cc1	9	11*	3	-13	-2	-3	107	0	100	0
O=C(COC(=O)c1ccc2ccccc2c1)Nc1ncc(C(F)(F)F)cc1Cl	2	0	11	3	13	2	.	.	.	.
COCCNC(=S)N1CCc2cc(OC)c(OC)cc2C1COc1ccc(C(C)C)cc1 (centres undefined)	8	6.8*	12	-11	20	-7	115	0	112	0
O=C(CCn1c(=O)c2ccccc2n(Cc2cccc([N+](=O)[O-])c2)c1=O)N1CCc2ccccc2C1	-1	13*	-2	-3	17	2	109	0	117	0
CC(/C=C1\SC(=S)N(NS(=O)(=O)c2ccc(C)cc2)C1=O)=C\c1ccccc1	-5	0	-14	-15	.	7	109	0	104	0
CC1C(=O)N2CCCc3cc(S(=O)(=O)N4CCCCC4)cc1c32 (centres undefined)	-5	0.7*	-4	?	.	1	105	0	99	0
CN(C)/C(CN1CCN(C=O)CC1)=C1\N=C(c2ccccc2)OC1=O	-13	0.5*	-11	-6	-1	8	98	0	94	0
O=C(NCCCN1CCOCC1)c1cccc(S(=O)(=O)N2CCOCC2)c1	.	106*	23	10	.	-3	103	0	104	0
CCOC(=O)c1c(C)[nH]c(C)c1S(=O)(=O)N(C)CC(=O)Nc1ccccc1F	4	0	16	15	1	2	.	.	.	.
COc1ccc(C(C[N+](=O)[O-])c2c(C)cc3ccccn23)c(OC)c1 (centres undefined)	-2	1	32	-14	15	3	.	.	.	.
CCOC(=O)c1nn(-c2ccccc2)c(=O)c(C#N)c1C	0	1.0*	-2	5	7	-1	101	0	116	0
Cc1ccc(C)c(OCc2cc(C(=O)N(C)Cc3nccs3)no2)c1	-6	0	15	1	11	6	182	1	110	1
O=C(c1cc(COc2ccc(-n3cncn3)cc2)on1)N1CCCC1	14	9.9*	16	14	-5	-6	105	0	106	0
COc1ccc(-c2nc(C#N)c(N3CCC(C)CC3)o2)cc1	8	0	20	3	28	-7	.	.	.	.
C[n+]1c2n(c3ccccc31)N=C(c1ccc(-c3ccccc3)cc1)CS2	-19	0	10	-16	15	.	.	.	.	.
CCn1cc(CNC(=O)c2cccc([N+](=O)[O-])c2)c(C)n1	-12	11*	13	7	20	-3	101	0	107	0
O=C1NC2=C(C(=O)OC2)C(c2ccc(OC(F)(F)F)cc2)N1 (centres undefined)	0	0	8	-28	.	-1	.	.	.	.
COc1ccc(OCc2cc(C(=O)N(C)C3CCOC3)no2)c(Cl)c1 (centres undefined)	-12	0	17	-1	20	-6	90	0	94	0
Cc1nnsc1-c1nnc(SCC(=O)c2ccc(C#N)cc2)n1C1CC1	24	0.6*	-6	-9	10	-8	107	0	108	0
O=C(Nc1cc2c(cc1Br)OCCO2)c1cccs1	-22	0	25	13	22	2	.	.	.	.
CC1(C)CC(=O)C2=C(C1)OC1=C(C(=O)CC(C)(C)C1)C2c1ccc(O)c([N+](=O)[O-])c1	10	0	-7	-10	6	5	.	.	.	.
Cc1ccc(C)c(Cn2nnc3c(=O)[nH]c(C4CCN(S(=O)(=O)c5ccc(S(=O)(=O)NC6CC6)cc5)CC4)nc32)c1	7	3.1*	11	-1	9	-2	99	0	105	0
O=C(O)CCn1c(SCCOc2ccccc2)nc2ccccc21	-12	0	7	-5	9	3	.	.	.	.
SMILES	PolyA inhibitor	Efflux pump inh	NALP3 yeast inh	GASC-1 inh	NALP1 yeast inh	HDAC3 inhib	Yeast cmpd fluor	Mdr1 pump inh	CaCdr2 efflux inh	CaCdr1 efflux inh
COc1ccc(/C=C(\C#N)C(=O)Nc2cccc3ncccc23)cc1OC	7	0	1	-3	.	3	97	0	97	0
Cn1c(-c2ccccc2)cnc1SCC(=O)N1CCCc2ccccc21	12	15*	9	-1	18	2	108	0	116	0
Cc1cc(=O)[nH]c(SCC2COC3(CCCCC3)O2)n1 (centres undefined)	-6	0	23	7	8	-11	.	.	.	.
N#C/C(=C/c1ccc(-c2ccc(Br)cc2)o1)C(=O)NC1CCCCC1	-2	1.7*	10	-2	31	3	128	0	137	0
O=C(N/N=C/C=C/c1ccccc1)c1cccs1	28	0	23	10	-2	15	.	.	.	.
COc1ccc(N/C=C(\C=C\C#N)S(=O)(=O)c2ccccc2)cc1	-12	-1	17	-7	5	-12	.	.	.	.
CC(C)Cn1c(SCC(=O)c2ccc(Cl)s2)nnc1-c1ccco1	-13	1.1*	21	-14	10	9	100	0	107	0
O=C(Nc1ccc(NC(=O)c2ccc(Cl)cc2Cl)cc1)c1cccs1	17	1.3*	17	5	7	-13	98	0	85	0
CCN1C(=O)[C@@H]2[C@H](C1=O)[C@@H]1C(=O)Nc3ccccc3C(=O)N1[C@@H]2c1cccc(Cl)c1	-15	0	10	-2	6	-2	.	.	.	.
O=C(Nc1nccs1)c1cc(-c2ccccc2)nc2ccccc12	-27	11*	12	17	19	1	103	0	101	0
CCCCCCCC(=O)Nc1cc(C(=O)NCCC)ccc1N1CCC2(CC1)CC(c1ccccc1)=NO2	-27	0.9*	-7	21	22	-1	117	0	116	0
